# Screens deposited in PubChem by several laboratories.
# BoNT F protease – inhibitors of Botulinum neurotoxin F light chain protease | Multiplex microsphere protease cleavage assay, flow cytometry | inhibition, % at 10 µM | 360,000 tested, 0.22% active | AID 588497; in the data active = inhibition above about 35%, passing the limit was not always enough; inconclusive = no clear call, values can overlap the other calls
# Autofluor counter – counter-screen for toxin protease inhibitors: compound fluorescence. compound autofluorescence counterscreen, microsphere flow cytometry; stronger effect = higher value. fluorescence intensity (test concentration not listed). 360,000 tested, 3.1% active. AID 624483; in the data active = fluorescence intensity above about 16000; inconclusive = no clear call, values can overlap the other calls
# BJeLR lethal – kills HRASV12-expressing BJeLR cells | inhibition, % (test concentration not listed) | 300,000 tested, 0.17% active | BJeLR (HRASV12) viability, CellTiter-Glo ATP luminescence, 48 h; in the data active = inhibition above about 50%; inconclusive = no clear call, values can overlap the other calls
# Anthrax LF inh2 – anthrax lethal factor protease inhibition; P15917; multiplex microsphere protease cleavage assay, LF; inhibition, % at 10 µM; 360,000 tested, 0.12% active; AID 588501
# Target sequence (P15917 whole entry, looked up): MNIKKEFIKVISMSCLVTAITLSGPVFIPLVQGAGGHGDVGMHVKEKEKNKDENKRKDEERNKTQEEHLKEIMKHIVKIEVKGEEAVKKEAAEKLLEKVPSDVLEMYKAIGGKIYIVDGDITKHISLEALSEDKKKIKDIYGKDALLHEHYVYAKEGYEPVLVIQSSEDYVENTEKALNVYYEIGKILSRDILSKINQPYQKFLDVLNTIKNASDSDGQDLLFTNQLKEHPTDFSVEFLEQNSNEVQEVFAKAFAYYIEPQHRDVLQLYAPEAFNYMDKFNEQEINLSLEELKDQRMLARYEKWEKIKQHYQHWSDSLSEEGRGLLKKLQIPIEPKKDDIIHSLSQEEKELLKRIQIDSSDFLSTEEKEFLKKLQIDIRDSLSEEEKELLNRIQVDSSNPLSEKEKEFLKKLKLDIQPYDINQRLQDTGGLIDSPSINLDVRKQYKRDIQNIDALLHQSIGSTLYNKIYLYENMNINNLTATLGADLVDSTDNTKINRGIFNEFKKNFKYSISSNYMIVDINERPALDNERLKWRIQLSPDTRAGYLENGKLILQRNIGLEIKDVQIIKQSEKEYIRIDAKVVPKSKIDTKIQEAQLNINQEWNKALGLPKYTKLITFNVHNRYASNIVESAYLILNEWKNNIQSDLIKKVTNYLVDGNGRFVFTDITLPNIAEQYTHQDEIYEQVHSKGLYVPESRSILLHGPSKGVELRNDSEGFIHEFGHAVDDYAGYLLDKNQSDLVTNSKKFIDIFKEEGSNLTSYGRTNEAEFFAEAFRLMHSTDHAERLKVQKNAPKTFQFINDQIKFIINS
# BoNT-A LC inh2 – blocks Botulinum neurotoxin A light chain protease; multiplex microsphere protease substrate cleavage, flow cytometry; inhibition, % at 10 µM; 360,000 tested, 0.17% active; AID 588499
# SARS 3CLpro inh – SARS-CoV 3CLpro protease inhibition | P0C6X7 | recombinant SARS-CoV 3CLpro, quenched FRET peptide cleavage | inhibition, % at 6 µM | 290,000 tested, 0.14% active | AID 1706; in the data active = inhibition above about 12%
# Numbers stand for hits; - = inactive; ? = inconclusive; . = no result shown. Hits are enriched below; roughly 3.6% of the tested compounds scored in any of these assays. Rule as the data show it, unless noted: active = inhibition above about 30%; inconclusive = no clear call, values can overlap the other calls; inactive = below that.
SMILES,BoNT F protease,Autofluor counter,BJeLR lethal,Anthrax LF inh2,BoNT-A LC inh2,SARS 3CLpro inh
O=C(O)c1cccc(NS(=O)(=O)c2ccc3c(c2)OCCCO3)c1,-,-,-,-,-,-
Cc1ccc(C(=O)Nc2c3c(nn2C(C)(C)C)CS(=O)(=O)C3)cc1C,-,20652,-,-,-,-
COc1cc(/C=C(\C#N)c2nc3ccc(C)cc3[nH]2)c([N+](=O)[O-])cc1OC,-,-,-,-,-,-
Cc1cccn2cc(CNc3ccccc3)nc12,-,20732,-,-,-,-
Nc1cc(=O)[nH]c(SCC(=O)Nc2ccc3c(c2)CCC3)n1,-,-,-,-,-,-
O=C(CSc1nnc(-c2cccs2)n1-c1ccccc1)N1CCCC1,-,21472,-,-,-,-
COc1ccc(Cl)cc1C(=O)NNC(=O)COC(=O)CCN=C1NS(=O)(=O)c2ccccc21,-,-,-,-,-,.
O=c1c2cc(N3CCOCC3)ccc2[nH]c(=S)n1CCN1CCCC1,-,-,-,-,-,-
CC1(C)CC(NC(=O)C23CCC(C)(C(=O)C2)C3(C)C)CC(C)(C)N1 (stereo unspecified),-,21112,-,-,-,-
CC(c1ccccc1)N1CNc2c(c(=O)n(C)c(=O)n2C)C1 (stereo unspecified),-,-,-,-,-,-
CC1CCc2cccc3c2N1c1cc(C#N)c(C#N)cc1O3 (stereo unspecified),-,23863,-,-,-,-
Cc1ccc(NC(=O)CSc2nnc(Cc3ccccc3)c(=O)[nH]2)c(C)c1,-,-,-,-,-,.
CC(C)CC(=O)NC1(C(F)(F)F)C(=O)N(Cc2ccccc2)C2=C1C(=O)CC(C)(C)C2 (stereo unspecified),-,21893,-,-,-,-
CCOC(=O)C1(CCOc2ccccc2)CCN(Cc2ccc(F)c(OC)c2)CC1,40,-,-,-,-,-
CCOC(=O)c1ccc(COC(=O)CNC(=O)CNC(=O)Cc2ccccc2)cc1,-,-,-,-,-,-
CS(=O)(=O)Nc1ccc(C(=O)NCCSCc2c(F)cccc2Cl)cc1,-,-,-,-,-,-
O=C(CSc1nc2ccc([N+](=O)[O-])cc2[nH]1)NC1CCCCCC1,-,-,-,-,-,-
CCN1C(=O)c2ccccc2Sc2ccc(C(=O)N3CCC4(CC3)OCCO4)cc21,-,-,-,-,-,-
Cc1ccc2nc(/C(C#N)=C\c3cc(O)ccc3[N+](=O)[O-])[nH]c2c1,-,-,-,-,-,-
CCOC(=O)C(C)n1cnc2c(nnn2Cc2ccc(Cl)cc2)c1=O (stereo unspecified),-,-,-,-,-,-
COC(=O)COc1ccc(S(=O)(=O)NCc2ccc3c(c2)OCO3)cc1C,-,-,-,-,-,-
Cc1cc(C)c(C2=CC(=O)C[C@H](c3ccc4c(c3)OCO4)C2)c(C)c1,-,-,.,-,-,.
CCOC(=O)C1CCN(C(=O)CN(c2ccc3c(c2)OCCO3)S(=O)(=O)c2ccccc2)CC1,-,-,-,-,-,.
O=[N+]([O-])c1ccc(NN=Cc2cccc3ccccc23)cc1,-,-,.,-,-,.
CCOC(=O)C(Sc1cc(C)nc(N)n1)C(C)=O (stereo unspecified),-,-,-,-,-,-
SMILES,BoNT F protease,Autofluor counter,BJeLR lethal,Anthrax LF inh2,BoNT-A LC inh2,SARS 3CLpro inh
COC(=O)C1=C(C)N(C(C)C)C(=O)C1(NC(=O)C1CCCCC1)C(F)(F)F (stereo unspecified),-,19805,-,-,?,-
COc1cccc(NC(=O)N(C2CCCCC2)C(C)c2cccs2)c1 (stereo unspecified),-,19720,.,-,-,-
CC(=O)c1cccc(NC(=O)c2csc(-n3nc(C)cc3C(F)(F)F)n2)c1,-,22022,-,-,?,-
O=C(O)c1ccc([N+](=O)[O-])c2c1C(=O)c1ccccc1C2=O,?,20562,-,-,?,.
CCC(C)COC(=O)C(C#N)c1nc2ccccc2nc1N1CCCCC1 (stereo unspecified),-,21493,-,-,?,-
Cc1ccc(C2CC(c3ccccc3C)n3nc(N)nc3N2)cc1 (stereo unspecified),-,-,-,-,-,-
COc1ccc(NCc2nnc(SCC(=O)Nc3cc(C)cc(C)c3)o2)cc1,-,21267,-,-,?,-
CCc1nc2ccc(C(=O)Nc3cccc(OCC(=O)N(C)C)c3)cn2c1N(C=O)Cc1ccc(OC)cc1,-,-,.,-,-,.
COCCCn1c(C)nnc1SCC(=O)NNC(=O)COc1ccc(Cl)cc1,-,-,-,-,-,-
CN(C)/C(CN1CCOCC1)=C1\N=C(c2ccccc2)OC1=O,-,23718,-,-,-,-
O=C(OCC#CCSc1nnc(-c2ccccc2)o1)c1ccco1,-,-,-,-,-,-
COc1cccc(NC(=O)CN2CCN(CC(=O)Nc3ccc(F)cc3)CC2)c1,-,-,-,-,-,-
COc1cc(-c2noc(-c3cccc(Cl)c3)n2)cc(OC)c1OC,-,22311,-,-,-,-
CCOC(=O)C(=CNc1nc(-c2ccccc2)c(C(=O)Nc2ccc(-c3ccccc3)cc2)s1)C(=O)OCC,-,-,-,-,-,-
COc1ccc(-c2cn3c(C)c(C(=O)NC(C)C)sc3n2)cc1,-,23094,-,-,-,-
COc1ccc(N/C=C2/CCCCC2=O)cc1,-,21936,.,-,-,-
COc1ccc(OC)c(N=C2C(=O)Nc3ccccc32)c1,-,21377,.,-,?,-
O=C(CSc1nccc(=O)[nH]1)c1ccccc1Br,-,16683,-,-,-,-
CC(=O)OCc1c(C(F)(F)F)nn(C)c1Oc1cccc(C(F)(F)F)c1,-,16385,-,-,-,-
CN1C(=O)S/C(=C/c2cccnc2)C1=O,-,21884,-,-,-,-
CNC(=O)C(=O)Nc1nc(C23CC4CC(CC(C4)C2)C3)cs1,-,-,-,-,-,-
O=C(NCc1ccco1)c1cc2n(n1)C(C(F)(F)F)CC(c1ccc(Cl)c(Cl)c1)N2 (stereo unspecified),-,17695,-,-,-,-
CCCOC(=O)c1ccc(NC(=O)CCC(=O)OCC)cc1,-,21063,-,-,-,-
Cc1cc(C)c(NC(=O)CSc2nc3ccc(N4C(=O)c5ccccc5C4=O)cc3s2)c(C)c1,-,-,-,-,-,-
CCOc1ccc(C(=O)NCc2ccncc2)cc1OCC,-,-,-,-,-,-
SMILES,BoNT F protease,Autofluor counter,BJeLR lethal,Anthrax LF inh2,BoNT-A LC inh2,SARS 3CLpro inh
O=S(=O)(c1ccc(SCCO)nc1)N1CCOCC1,-,-,.,-,-,.
CCCCCN1C=CC(=C2C(=O)c3ccccc3C2=O)C=C1,-,-,51.2,-,-,-
CC1(C)CC(=O)C2=C(C1)N(c1ccc(F)cc1)C(=O)C2(NC(=O)c1ccccc1F)C(F)(F)F (stereo unspecified),-,-,-,-,-,-
CC(=O)Nc1ccc(NS(=O)(=O)c2ccc3c(c2)oc(=O)n3C)cc1,?,-,-,-,-,-
CC(C)[C@@H](C(=O)N1CCCC1)N1C(=O)N2CCc3c([nH]c4ccccc34)[C@@]2(C)C1=O,-,-,-,-,-,-
CC(C)NC(=O)Cn1c(SCC(=O)N2CCc3ccccc3C2)nc2ccccc21,-,20580,-,-,-,-
COC(=O)Cn1cc(C=C2C(=O)NC(=O)NC2=O)c2ccccc21,42,-,-,-,-,-
COc1ccc(N(C(=O)c2ccncc2)S(=O)(=O)c2cccc([N+](=O)[O-])c2)cc1,-,-,-,-,-,-
